# From PubChem BioAssay (NCATS)
# Records with an inconclusive call do not appear. Where a call stands in place of a potency, no number is given. Calls of active or inactive are those of the source. Unless noted, calls follow the shape of the dose curve; as a rule, active = well fitted curve in the direction sought with a large enough effect in the repeat runs; inconclusive = weak or mixed curves; inactive = no such curve, though single readings can be large; an effect the other way counts as inactive or inconclusive.
# Key:
# [1] = biological target: Calcium and integrin-binding protein 1 (Homo sapiens) (UniProt Q99828); test: Primary qHTS for Identification of Calcium Integrin Binding Protein 1 (CIB1) Competitor (AID 1508620; active = well fitted curve in the direction sought with a large enough effect; an effect the other way counts as inactive or inconclusive;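 also: GST tagged CIB1 binding a fluorescein labelled alphaIIb integrin peptide tracer; top concentration of the series differs between compounds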)
# Summary of the method: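 CIB1-GST (1 uM final) and compound incubated 15 min at room temperature before adding FITC-alphaIIb peptide tracer (100 nM final). Competition for binding read by fluorescence polarization (ex 480, em 540) after another 15 min at room temperature.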
# [2] = Primary qHTS for small molecule stabilizers of the endoplasmic reticulum resident proteome: Secreted ER Calcium Modulated Protein (SERCaMP) assay (AID 1508630; active = well fitted curve in the direction sought with a large enough effect; an effect the other way counts as inactive or inconclusive)
# Summary of the method: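 GLuc-SERCaMP-expressing SH-SY5Y cells, pretreated 16 h with compound, are challenged with thapsigargin to empty ER calcium stores; after 4 h, coelenterazine is added directly to the medium and luminescence is imaged.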
# [3] = A High-Content qHTS Against Drug Library for the Identification of Small Molecules that Inhibit DYT1 Early Onset Primary Dystonia-Associated Cell Pathology (AID 1645839; calls by dose curve)
# Summary of the method: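 In this high-content image screen, delE TorsinA mislocalization in inducible Flp-In 293 cells is scored as %pathology, with cell count serving as the counterscreen. Compound exposure lasts 48 h under tetracycline induction in reduced-serum medium.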
# [4] = biological target: Cytochrome P450 2D6 (Homo sapiens) (UniProt P10635); test: Cytochrome P450 family 2 subfamily D member 6 (CYP2D6) small molecule antagonists: luciferase biochemical (cell-free) qHTS assay (AID 1645840); also: nearly all actives have a fitted effect of over 55% in size; also: potency is read from the fitted curve at half-maximal effect
# Summary of the method: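 P450-Glo luminescent screen: recombinant CYP2D6 enzyme–proluciferin substrate mix preincubated with compound 10 min at room temperature, then NADPH regeneration added for 1 h at room temperature. Detection reagent added for 20 min; luciferin light read as relative luminescence units.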
# [5] = Primary qHTS for inhibitors of nuclear receptor binding SET domain protein 2 (NSD2) in an isogenic RCH-ACV NSD2 p.E1099K mutant (9B) (AID 1645876; active = well fitted curve in the direction sought with a large enough effect; an effect the other way counts as inactive or inconclusive; also: nearly all actives have a fitted effect of over 70% in size; also: potency is read from the fitted curve at half-maximal effect)
# [6] = Primary qHTS for inhibitors of nuclear receptor binding SET domain protein 2 (NSD2) in an RCH-ACV wild type WT cells (2C) (AID 1645877; active = well fitted curve in the direction sought with a large enough effect; an effect the other way counts as inactive or inconclusive; also: nearly all actives have a fitted effect of over 70% in size; also: potency is read from the fitted curve at half-maximal effect)
# [7] = biological target: Cytochrome P450 2C9 (Homo sapiens) (UniProt P11712); test: Cytochrome P450 family 2 subfamily C member 9 (CYP2C9) small molecule antagonists: luciferase biochemical (cell-free) qHTS assay (AID 1645842); also: nearly all actives have a fitted effect of over 55% in size; also: potency is read from the fitted curve at half-maximal effect
# Summary of the method: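 Luminescence, after 20 min with luciferin detection reagent, reflected CYP2C9 turnover during a 1 h NADPH-driven reaction at 37C. Enzyme-substrate mix contained 0.4% bovine serum albumin and was preincubated with compound 10 min at room temperature.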
# [8] = biological target: Cytochrome P450 3A4 (Homo sapiens) (UniProt P08684); test: Cytochrome P450 family 3 subfamily A member 4 (CYP3A4) small molecule antagonists: luciferase qHTS assay (AID 1645841); also: nearly all actives have a fitted effect of over 45% in size
# Summary of the method: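 Luminescent CYP3A4 activity readout: compounds plus enzyme-substrate mix 10 min at room temperature, reaction started with NADPH regenerating system for 1 h, stopped with detection reagent, read after 20 min. Ketoconazole served as control.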
# [9] = biological target: N-terminal Xaa-Pro-Lys N-methyltransferase 1 (Homo sapiens) (UniProt Q9BV86); test: Confirmatory qHTS for Inhibitors of N-terminal methyltransferase 1 (NTMT1): MTaseGlo Assay (AID 1645874; active = well fitted curve in the direction sought with a large enough effect; an effect the other way counts as inactive or inconclusive;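 also: luminescence from SAH made as NTMT1 methylates SPKRIA peptide using SAM; nearly all actives have a fitted effect of over 65% in size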)
# Summary of the method: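 Compounds are incubated with 125 nM NTMT1 and 100 uM SAM for 15 min before the SPKRIA peptide (1 uM) starts a 30 min room-temperature methylation. SAH is measured by coupled luciferase luminescence and curves fitted to a Hill equation.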
# [10] = biological target: Catechol O-methyltransferase (Homo sapiens) (UniProt P21964); test: Confirmatory Screen for Target Class Profiling of Small Molecule Inhibitors of Methyltransferases (AID 1745852); settings: MTase-Glo luminescence, SAH detection, recombinant enzyme; measured here: COMT max response; stronger effect = lower value
# [11] = biological target: Guanidinoacetate N-methyltransferase (Homo sapiens) (UniProt Q14353); test: as above; settings: activity change, negative = inhibition: at 57.3 µM (top of the series) unless noted
# [12] = biological target: Nicotinamide N-methyltransferase (Homo sapiens) (UniProt P40261); test: as above; settings: MTase-Glo luminescence, SAH detection, recombinant enzyme; measured here: NNMT max response; stronger effect = lower value
# [13] = biological target: Phenylethanolamine N-methyltransferase (Homo sapiens) (UniProt P11086); test: as above; settings: MTase-Glo luminescence, SAH detection, recombinant enzyme; measured here: PNMT max response; stronger effect = lower value
# Phenylethanolamine N-methyltransferase (Homo sapiens), sequence (P11086 whole entry, looked up): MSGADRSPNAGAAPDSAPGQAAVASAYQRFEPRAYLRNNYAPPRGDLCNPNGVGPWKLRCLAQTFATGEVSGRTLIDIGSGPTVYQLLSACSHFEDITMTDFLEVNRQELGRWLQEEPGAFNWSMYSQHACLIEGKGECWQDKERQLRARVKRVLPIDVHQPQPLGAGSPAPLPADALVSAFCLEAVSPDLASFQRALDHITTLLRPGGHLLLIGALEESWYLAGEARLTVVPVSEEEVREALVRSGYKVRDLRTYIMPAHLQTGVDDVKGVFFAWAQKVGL
# Cytochrome P450 2C9 (Homo sapiens), sequence (P11712 whole entry, looked up): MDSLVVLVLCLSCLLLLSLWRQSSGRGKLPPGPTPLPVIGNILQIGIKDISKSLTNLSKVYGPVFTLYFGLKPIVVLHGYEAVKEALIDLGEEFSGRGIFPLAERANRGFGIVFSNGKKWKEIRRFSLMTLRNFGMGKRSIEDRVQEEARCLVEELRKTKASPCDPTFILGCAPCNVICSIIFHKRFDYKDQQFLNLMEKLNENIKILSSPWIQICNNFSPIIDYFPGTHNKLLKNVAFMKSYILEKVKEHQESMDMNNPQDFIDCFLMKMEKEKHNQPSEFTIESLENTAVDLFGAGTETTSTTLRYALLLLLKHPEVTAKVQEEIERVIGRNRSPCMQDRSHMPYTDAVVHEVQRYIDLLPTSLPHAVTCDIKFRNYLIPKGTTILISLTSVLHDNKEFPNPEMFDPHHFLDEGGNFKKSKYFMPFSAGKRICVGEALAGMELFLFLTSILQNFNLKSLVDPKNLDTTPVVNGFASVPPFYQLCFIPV
# Cytochrome P450 3A4 (Homo sapiens), sequence (P08684 whole entry, looked up): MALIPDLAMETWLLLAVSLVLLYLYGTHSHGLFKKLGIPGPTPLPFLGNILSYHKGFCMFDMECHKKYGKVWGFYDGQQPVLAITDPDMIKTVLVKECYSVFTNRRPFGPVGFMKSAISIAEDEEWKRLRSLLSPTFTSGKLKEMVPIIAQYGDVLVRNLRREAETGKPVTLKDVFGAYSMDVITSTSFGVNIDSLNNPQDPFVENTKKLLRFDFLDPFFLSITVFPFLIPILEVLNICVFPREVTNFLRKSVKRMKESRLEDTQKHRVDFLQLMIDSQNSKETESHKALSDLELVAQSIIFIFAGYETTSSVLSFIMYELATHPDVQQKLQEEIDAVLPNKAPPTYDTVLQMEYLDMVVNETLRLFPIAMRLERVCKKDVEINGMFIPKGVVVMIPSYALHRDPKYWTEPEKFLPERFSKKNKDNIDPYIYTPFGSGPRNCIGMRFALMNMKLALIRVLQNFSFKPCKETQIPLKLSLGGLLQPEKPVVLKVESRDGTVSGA
# Cytochrome P450 2D6 (Homo sapiens), sequence (P10635 whole entry, looked up): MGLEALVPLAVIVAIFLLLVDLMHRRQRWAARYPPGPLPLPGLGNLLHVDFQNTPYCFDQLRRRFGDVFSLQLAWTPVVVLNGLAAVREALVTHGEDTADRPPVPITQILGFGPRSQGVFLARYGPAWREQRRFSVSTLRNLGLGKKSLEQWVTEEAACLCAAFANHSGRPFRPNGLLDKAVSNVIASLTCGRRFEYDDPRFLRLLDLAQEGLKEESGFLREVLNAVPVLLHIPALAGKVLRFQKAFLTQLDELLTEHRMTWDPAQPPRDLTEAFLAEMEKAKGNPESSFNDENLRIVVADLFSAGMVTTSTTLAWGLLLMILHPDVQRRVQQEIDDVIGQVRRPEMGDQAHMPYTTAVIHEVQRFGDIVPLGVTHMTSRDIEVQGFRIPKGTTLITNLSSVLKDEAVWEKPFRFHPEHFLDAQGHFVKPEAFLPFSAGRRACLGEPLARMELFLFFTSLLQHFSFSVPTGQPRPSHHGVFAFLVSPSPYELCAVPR
# Calcium and integrin-binding protein 1 (Homo sapiens), sequence (Q99828 whole entry, looked up): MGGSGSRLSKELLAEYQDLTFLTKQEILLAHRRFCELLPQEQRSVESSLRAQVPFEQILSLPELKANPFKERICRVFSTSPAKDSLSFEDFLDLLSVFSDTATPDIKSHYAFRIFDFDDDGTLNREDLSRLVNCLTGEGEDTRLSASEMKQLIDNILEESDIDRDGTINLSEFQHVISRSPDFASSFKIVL
# Catechol O-methyltransferase (Homo sapiens), sequence (P21964 whole entry, looked up): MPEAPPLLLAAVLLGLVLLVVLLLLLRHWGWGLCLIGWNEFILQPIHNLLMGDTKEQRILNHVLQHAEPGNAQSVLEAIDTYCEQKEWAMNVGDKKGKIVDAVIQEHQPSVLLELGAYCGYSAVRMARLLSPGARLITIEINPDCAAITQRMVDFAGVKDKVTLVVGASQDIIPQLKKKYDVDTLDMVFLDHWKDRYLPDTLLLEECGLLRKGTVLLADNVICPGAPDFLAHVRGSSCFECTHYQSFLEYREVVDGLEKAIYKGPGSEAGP
# N-terminal Xaa-Pro-Lys N-methyltransferase 1 (Homo sapiens), sequence (Q9BV86 whole entry, looked up): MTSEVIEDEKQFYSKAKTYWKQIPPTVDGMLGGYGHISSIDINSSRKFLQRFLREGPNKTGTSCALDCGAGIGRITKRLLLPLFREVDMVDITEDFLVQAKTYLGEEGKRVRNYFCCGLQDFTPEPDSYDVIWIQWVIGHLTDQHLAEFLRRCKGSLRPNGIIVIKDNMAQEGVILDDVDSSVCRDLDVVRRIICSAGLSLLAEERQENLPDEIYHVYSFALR
# Nicotinamide N-methyltransferase (Homo sapiens), sequence (P40261 whole entry, looked up): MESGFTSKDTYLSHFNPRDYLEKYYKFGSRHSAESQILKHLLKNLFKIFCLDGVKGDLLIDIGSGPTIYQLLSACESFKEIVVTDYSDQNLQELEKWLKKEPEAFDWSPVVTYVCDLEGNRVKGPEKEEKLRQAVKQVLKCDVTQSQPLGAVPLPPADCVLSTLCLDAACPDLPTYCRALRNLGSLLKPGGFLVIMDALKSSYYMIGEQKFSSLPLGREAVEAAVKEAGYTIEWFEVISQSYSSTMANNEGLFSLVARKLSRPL
structure (smiles),measurement,setting,value
CC1=CC(=O)C2C(C)(C)CCC[C@]2(C)[C@H]1CO (some centres not stated),Potency,[1],inactive
Cc1noc(=O)c2ccc(NC(=O)C(O)(CC(C)(C)c3cccc4c3OCC4)C(F)(F)F)cc12 (configuration not stated),Potency,[1],inactive
O=C(O)c1ccccc1NCCc1ccccc1,Potency,[1],inactive
same,outcome,[2],inactive
same,Potency,[3],inactive
same,Potency,[4],11 µM (active)
same,Potency,[5],inactive
same,Potency,[6],inactive
CCC(C)C(=O)O[C@H]1CCC=C2C=C[C@H](C)[C@H](CC[C@@H](O)C[C@@H](O)CC(=O)O)[C@H]21 (some centres not stated),Potency,[1],inactive
C/C=C/C=C/C=C/C(=O)OC1C=C(C=O)C(O)(C(=O)O)C2(C)CCCC(C)(C)C12 (configuration not stated),Potency,[1],inactive
NC(=O)c1csc(C2OC(CO)C(O)C2O)n1 (configuration not stated),Potency,[1],inactive
Cc1c(C(=O)Nc2ccc(N3CC(C)OC(C)C3)nc2)cccc1-c1ccc(OC(F)(F)F)cc1 (configuration not stated),Potency,[1],inactive
same,Potency,[4],inactive
same,Potency,[7],inactive
CC(C)(C)CCN1C[C@@H]2C(CNC(=O)c3cc(Cl)cc(Cl)c3)[C@@H]2C1 (some centres not stated),Potency,[1],inactive
same,Potency,[4],3.79 µM (active)
CSc1ccc(C(=O)N[C@@H]2CCCC[C@@H]2NC(=O)CNC(=O)c2cc(C(F)(F)F)ccc2NC(=O)NC(C)C)cc1,Potency,[1],inactive
same,Potency,[4],9.52 µM (active)
same,Potency,[7],3.01 µM (active)
O=[N+]([O-])c1cn2c(n1)OCC(OCc1ccc(OC(F)(F)F)cc1)C2 (configuration not stated),Potency,[1],inactive
same,Potency,[4],inactive
C=CC(=O)Nc1cc(Nc2nccc(-c3c[nH]c4ccccc34)n2)c(OC)cc1N(C)CCN(C)C,Potency,[1],inactive
same,Potency,[4],inactive
same,Potency,[7],8.49 µM (active)
CC(C)(C)NS(=O)(=O)c1cncc(-c2cc(F)c3nc(N)nn3c2)c1,Potency,[1],inactive
same,Potency,[4],inactive
same,Potency,[7],inactive
COc1ccc(CC2NCCc3c2[nH]c2ccc(C)cc32)cc1OC (configuration not stated),Potency,[1],inactive
same,Potency,[4],0.239 µM (active)
same,Potency,[7],10.7 µM (active)
Cn1nc(C(C)(C)C)cc1C(=O)NC(Cc1cccc(Cl)c1)C(=O)NCC#N (configuration not stated),Potency,[1],inactive
same,Potency,[4],15.1 µM (active)
same,Potency,[7],15.1 µM (active)
CON(C)C(=O)[C@H](O)[C@H](Cc1ccccc1)NC(=O)c1cc2cc(Cl)ccc2[nH]1,Potency,[1],inactive
same,Potency,[4],21.3 µM (active)
same,Potency,[7],10.7 µM (active)
CNC(=O)c1cc(Oc2ccc3nc(N[C@@H]4CCCC[C@H]4O)sc3c2)ccn1,Potency,[1],inactive
same,Potency,[4],16.9 µM (active)
same,Potency,[7],8.49 µM (active)
Cc1cc(Nc2ncc3cc(-c4c(Cl)cccc4Cl)c(=O)n(C)c3n2)ccc1F,Potency,[1],inactive
same,Potency,[4],inactive
same,Potency,[8],inactive
same,Potency,[7],6.74 µM (active)
same,Potency,[5],0.728 µM (active)
same,Potency,[6],0.817 µM (active)
O=S(=O)(NC1CCC(c2cc(F)ccc2F)(S(=O)(=O)c2ccc(Cl)cc2)CC1)C(F)(F)F (configuration not stated),Potency,[1],inactive
same,Potency,[4],19 µM (active)
same,Potency,[7],0.425 µM (active)
C[C@H](C(=O)NC1CCCC1)N(C(=O)Cn1nnc(-c2ccc3c(c2)OCO3)n1)C1CCCCC1,Potency,[1],inactive
same,Potency,[4],19 µM (active)
same,Potency,[7],2.68 µM (active)
O=C1CCC(c2ccccc2)(C2CCN(Cc3ccc(I)cc3)CC2)C(=O)N1 (configuration not stated),Potency,[1],inactive
same,Potency,[4],13.5 µM (active)
same,Potency,[7],inactive
Cc1csc(NC(=O)c2ccc(COc3cccc(Cl)c3)o2)n1,Potency,[1],inactive
same,Potency,[4],19 µM (active)
same,Potency,[7],7.56 µM (active)
COc1cc2ncnc(Nc3ccc(O)cc3)c2cc1OC,Potency,[1],inactive
same,Potency,[4],inactive
Cc1noc(-c2ccc(-c3ccc(CC(=O)O)cc3)cc2)c1NC(=O)O[C@H](C)c1ccccc1,Potency,[1],inactive
same,Potency,[4],inactive
same,Potency,[7],13.5 µM (active)
CC(=O)NC[C@H]1CN(c2ccc(N3CCN(C(=O)CO)CC3)c(F)c2)C(=O)O1,Potency,[1],inactive
same,Potency,[4],inactive
same,Potency,[7],inactive
CCN(CC)Cc1ccc(C(=O)N(CCc2ccccc2OC)[C@@H]2CCNC2)cc1,Potency,[1],inactive
same,Potency,[4],13.5 µM (active)
same,Potency,[7],inactive
Cc1cc(C)c2c(N)c(C(=O)NCc3ccc(Cl)cc3)sc2n1,Potency,[1],inactive
same,Potency,[4],13.5 µM (active)
same,Potency,[7],1.9 µM (active)
same,Potency,[9],inactive
c1cc(OCCCN2CCCCC2)ccc1CN1CCCCC1,Potency,[1],inactive
same,Potency,[4],inactive
same,Potency,[8],inactive
same,Potency,[7],inactive
same,activity,[10],-4.16%
same,"activity change, negative = inhibition",[11],-2.14%
same,activity,[12],-0.228%
same,activity,[13],-0.509%
Cc1ccc(-c2c(C(=O)CF)n(CCCO)c3ncnc(N)c23)cc1,Potency,[1],inactive
same,Potency,[4],inactive
same,Potency,[7],21.3 µM (active)
Cc1ccc(S(=O)(=O)n2ccc(-c3c(-c4ccc(Cl)cc4)noc3C)n2)cc1,Potency,[1],inactive
same,Potency,[4],inactive
same,Potency,[7],5.35 µM (active)
COc1ccc(-n2[nH]c(=O)c3[nH]c4cc(Cl)ccc4c(=O)c3c2=O)c(C)c1,Potency,[1],inactive
same,Potency,[4],inactive
same,Potency,[8],inactive
same,Potency,[7],inactive
Cc1ccc(S(=O)(=O)Nc2ccccc2N2CCCCC2)s1,Potency,[1],inactive
same,Potency,[4],inactive
CS(=O)(=O)c1ccc([C@H](CC2CCCC2)C(=O)Nc2nccs2)cc1,Potency,[1],inactive
same,Potency,[4],10.7 µM (active)
same,Potency,[7],6.01 µM (active)
CS(=O)(=O)NCC1CCC(Nc2nc3c(s2)CCSc2ccccc2-3)CC1 (configuration not stated),Potency,[1],inactive
same,Potency,[4],10.7 µM (active)
COC(C(=O)N1Cc2[nH]nc(NC(=O)c3ccc(N4CCN(C)CC4)cc3)c2C1)c1ccccc1 (configuration not stated),Potency,[1],inactive
same,Potency,[4],inactive
same,Potency,[8],inactive
same,Potency,[7],inactive
same,Potency,[5],0.0515 µM (active)
same,Potency,[6],0.0459 µM (active)
COc1cc(Nc2nc3ccccc3nc2NS(=O)(=O)c2ccc(NC(=O)c3ccc(OC)c(C)c3)cc2)cc(OC)c1,Potency,[1],inactive
same,Potency,[4],inactive
same,Potency,[7],3.79 µM (active)
OC1CCC(Nc2ncc3nc(Nc4c(F)cc(F)cc4F)n([C@H]4CCOC4)c3n2)CC1 (some centres not stated),Potency,[1],inactive
same,Potency,[4],inactive
same,Potency,[7],inactive
Oc1ccc2nc(CN3CCC(Cc4ccccc4F)CC3)[nH]c2c1,Potency,[1],inactive
same,Potency,[4],0.0379 µM (active)
same,Potency,[7],10.7 µM (active)
